Only some compounds are listed: those with a hit (about 10% of all), similar ones and a draw of the others.
FLuc inh-1: Photinus pyralis luciferase inhibition; purified P. pyralis luciferase, luminescence, biochemical; Potency, µM (highest dose often 115 µM), usual class: inhibitors; 76,000 compounds, 2.5% hits; AID 1347043; note: nearly all actives have a fitted effect of over 65% in size
Target sequence (P08659 whole entry, looked up): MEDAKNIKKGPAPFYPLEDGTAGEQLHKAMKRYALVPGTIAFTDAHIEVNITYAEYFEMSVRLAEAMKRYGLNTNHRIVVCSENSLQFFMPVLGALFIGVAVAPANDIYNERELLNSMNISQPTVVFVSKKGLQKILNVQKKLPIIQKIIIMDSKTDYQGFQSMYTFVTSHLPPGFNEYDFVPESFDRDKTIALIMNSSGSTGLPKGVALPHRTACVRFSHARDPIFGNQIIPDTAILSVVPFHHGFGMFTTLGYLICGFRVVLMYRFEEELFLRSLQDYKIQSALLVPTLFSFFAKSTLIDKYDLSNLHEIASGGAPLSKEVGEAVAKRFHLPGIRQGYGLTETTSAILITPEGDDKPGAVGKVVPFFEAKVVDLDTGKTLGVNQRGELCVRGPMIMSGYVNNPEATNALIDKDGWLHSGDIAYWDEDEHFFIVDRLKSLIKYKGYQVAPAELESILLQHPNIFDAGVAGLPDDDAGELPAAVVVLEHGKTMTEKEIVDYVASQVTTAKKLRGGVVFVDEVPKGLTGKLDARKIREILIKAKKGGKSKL
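FLuc 10nM, D-luciferin 10uM, ATP 10uM, Mg acetate 10mM, Tris acetate pH 7.5, Tween/BSA; cpd qHTS; enzyme added last; CCD luminescence.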
hNpr1 antagonist: antagonists of human natriuretic peptide receptor Npr1 | HEK293 hNpr1 GloSensor cGMP, ANP-stimulated luminescence | AID 1347048 | 76,000 compounds, 1.6% hits | Potency, µM (titrated, usually from 46.3 µM), most hits filed as inhibitors; calls by dose curve; note: nearly all actives have a fitted effect of over 60% in size
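HEK293 cells stably expressing human Npr1 and cGMP GloSensor pGS-40F, loaded 2 h with 2% GloSensor reagent, given compound 30 min at room temperature. Luminescence read before and 20 min after 0.1 nM hNppA.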
NIH3T3 tox: NIH 3T3 cell cytotoxicity | NIH 3T3 viability, CellTiter-Glo ATP luminescence, 48-72 h | 94,000 compounds, 4.3% hits | Potency, µM (highest dose often 96.7 µM), actives largely listed as inhibitors; note: nearly all actives have a fitted effect of over 55% in size
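NIH 3T3 cells at 400 cells/well received 23 nL of compound by pintool and were incubated 48 or 72 h at 37 °C. Viability was read as ATP-coupled CellTiter-Glo luminescence.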
GPT2 inh: GPT2 alanine aminotransferase inhibition. Q8TD30. Recombinant GPT2, coupled pyruvate oxidase/HRP Amplex Red fluorescence. Potency, µM (titrated, usually from 57.7 µM), actives largely listed as inhibitors. 100,000 compounds, 0.25% hits. AID 1671188; note: nearly all actives have a fitted effect of over 60% in size
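GPT2 10ng/uL, a-KG 250uM, L-Ala 2mM, HEPES pH7.5 + 0.0001% Tween; 30 min RT. Then Amplex mix (PO/HRP/ThPP), 30 min RT dark, fluorescence. AOA 50uM used as positive control.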
HEK cytotox: cytotoxic compounds in HEK 293 cells; HEK 293 viability, ATP luminescence (CellTiter-Glo), 48-72 h; Potency, µM (titrated, usually from 115 µM), hits mostly inhibitors; 94,000 compounds, 6.6% hits; note: nearly all actives have a fitted effect of over 60% in size
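CellTiter-Glo luminescence (cellular ATP) was read after 48 or 72 hr of compound exposure at 37 degree Celsius. Cells were HEK 293 plated at 250 cells/well.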
FLuc SDR no ATP: stabilizes firefly luciferase without ATP. shares compounds with FLuc inh-1. Purified FLuc-C-HiBiT, Nano-Glo HiBiT luminescence, no ATP. Potency, µM (titrated, usually from 32.7 µM), usual class: activators. 1,300 compounds, 7.8% hits. AID 1963318; note: nearly all actives have a fitted effect of over 55% in size
FLuc SDR ATP: firefly luciferase binding stabilization, ATP added; shares compounds with FLuc inh-1; purified FLuc-C-HiBiT + ATP, HiBiT complementation luminescence; Potency, µM (doses to about 32.7 µM), hits mostly activators; 1,300 compounds, 8.7% hits; AID 1963319;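 note: signal reports ligand binding via conformational change of the enzyme rather than luciferase catalysis; nearly all actives have a fitted effect of over 55% in size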
FLuc inh-2: firefly luciferase enzyme inhibition; purified FLuc-C-HiBiT enzyme, luciferin luminescence; Potency, µM (doses to about 32.7 µM), hits mostly inhibitors; 1,300 compounds, 42% hits; AID 1963320; shares compounds with FLuc inh-1; note: nearly all actives have a fitted effect of over 70% in size
A number is an active result; i = inactive; ? = inconclusive; nt = no result shown; [ ] = another dose, or the depositor's remark. Unless noted, calls come from the whole dose curve; as a rule, active = well fitted curve in the direction sought with a large enough effect; inconclusive = small, poorly fitted or top-dose-only effect, or another doubt; inactive = no such curve, though single readings can be large; an effect the other way counts as inactive or inconclusive.

SMILES	FLuc inh-1	hNpr1 antagonist	NIH3T3 tox	GPT2 inh	HEK cytotox	FLuc SDR no ATP	FLuc SDR ATP	FLuc inh-2
COc1cccc(CC(=O)Nc2ccc(-c3nc4ccccc4s3)cc2)c1	nt	nt	nt	nt	nt	i	i	?
O=C(Nc1cccc(-c2ccc(N3CCOCC3)nn2)c1)Nc1ccccc1F	1.6µM	?	?	i	18µM	?	?	2.8µM
O=C(c1cc(-c2ccc(F)cc2)nc2ccccc12)N1CCC(Cc2nncn2CC2CC2)CC1	12.6µM	i	?	i	44.7µM	?	i	8.81µM
O=C(Nc1ccccc1)N1CC(Oc2ccc(-c3nc(-c4ccccc4)no3)cc2)C1	1.26µM	i	i	i	?	i	i	?
Cc1ccccc1CNC(=O)c1ccc2c(c1)C(O)CCCCCN2C (centres undefined)	i	i	?	i	?	nt	nt	nt
O=C(c1ccccc1F)N1CCc2nc(C3CC3)nc(-c3ccc(Cl)cc3)c2C1	nt	nt	?	i	i	nt	nt	nt
Cc1ccc(Nc2ccnc(N3CCC(NC(=O)Nc4ccccc4)CC3)n2)cc1	nt	nt	?	i	?	nt	nt	nt
CCCN1CCN(C(=O)c2cc(NC(=O)C3CCC3)cc3nc(C)ccc23)CC1	i	i	?	i	i	nt	nt	nt
CNC(=O)c1ccc(NC(=O)c2nc(C(O)c3ccccc3F)oc2C)cc1 (centres undefined)	i	i	i	i	?	nt	nt	nt
Cc1ccc(-c2nc(-c3ccccc3)no2)c(Cl)c1	nt	nt	nt	nt	nt	3.9µM	3.5µM	0.2µM
Nc1cccc(-c2ccc(N3CCCCC3)nn2)c1	0.4µM	4µM	35µM	i	35µM	1.6µM	1.2µM	0.56µM
COc1cc(CN2CCC3(CCCO3)CCC2=O)cc(OC)c1 (centres undefined)	i	i	i	i[11.5 µM]	i	nt	nt	nt
COC1CCOC2(CCN(C(=O)Cc3cccc(F)c3)CC2)C1 (centres undefined)	i	i	i	i	i	nt	nt	nt
CN1c2cc(C(=O)Nc3ccc4c(c3)OCCO4)ccc2C(=O)N2CCCCC21 (centres undefined)	7.9µM	i	?	i	?	?	?	9.9µM
CCCOC(=O)CSc1ncnc2sc3c(c12)CCC(C)C3 (centres undefined)	nt	nt	nt	nt	nt	i	i	?
Cc1noc(-c2ccc(OC3CN(C(=O)NCc4ccccc4)C3)cc2)n1	i	?	?	i	?	nt	nt	nt
O=C(NC1CCCCC1)[C@@H]1C[C@@H](O)CN1C1CCN(C(=O)C2CCC2)CC1	i	i	i	i	i	nt	nt	nt
COc1ccccc1-c1ccc2c(C(=O)NCC(F)(F)F)nn(C)c2n1	nt	nt	i	i	i	nt	nt	nt
CN(Cc1cccnc1)Cc1nc(C2(O)CCN(CC3CC3)CC2)cs1	i	i	i	i	i	nt	nt	nt
COCCN1CCC(N2CCN(C(=O)CC3CCCCC3)CC2)C1=O (centres undefined)	i	i	i	i	i	nt	nt	nt
Fc1ccc2nc([C@H]3CCN(Cc4ccccc4F)C3)[nH]c2c1	3.2µM	?	79µM	i	?	i	i	14µM
O=C(Nc1cc(F)cc(F)c1)Nc1cccc(-c2ccc(N3CCOCC3)nn2)c1	1.3µM	10µM	?	i	32µM	?	?	3.1µM
O=C(Nc1cccc(-c2ccc(N3CCOCC3)nn2)c1)Nc1cc(F)ccc1F	0.89µM	10µM	?	i	79µM	?	?	2.5µM
C[S+](=O)([O-])N1CC2(CCCN(CC3CCCCC3)C2)Cc2ccccc21 (centres undefined)	nt	nt	?	i	?	nt	nt	nt
Fc1ccccc1-c1nc(-c2ccccc2)no1	nt	nt	nt	nt	nt	?	?	1.6µM
SMILES	FLuc inh-1	hNpr1 antagonist	NIH3T3 tox	GPT2 inh	HEK cytotox	FLuc SDR no ATP	FLuc SDR ATP	FLuc inh-2
O=C(Nc1cccc(-c2ccc(N3CCOCC3)nn2)c1)Nc1ccc2c(c1)CCC2	0.89µM	?	i	i	?	i	?	2.8µM
C[S+](=O)([O-])c1ccc(-c2cc(C(=O)N3CCOCC3)nn3cccc23)cc1	nt	nt	i	i	i	nt	nt	nt
O=C1CCCCC(C(=O)NCc2ccc(F)cc2)N1 (centres undefined)	i	i	i	i	i	nt	nt	nt
Nc1nc2c([nH]c(=O)n2C2OC(CO)C(O)C2O)c(=O)[nH]1 (centres undefined)	nt	nt	nt	nt	nt	i	i	i
CC(C)c1cccc(NC(=O)c2cc3n(n2)CC(c2ccc(Cl)cc2)OC3)c1 (centres undefined)	i	i	i	i	?	nt	nt	nt
COc1ccccc1CNC(=O)c1ccc2nc(N3CCCCC3)sc2c1	nt	nt	nt	nt	nt	i	i	i
COc1ccc(CN2CC(COc3ccccc3)C3(C2)CN(c2ccccc2)C3)cc1O (centres undefined)	i	i	?	i	28.2µM	i	i	i
COc1ccccc1N1CCN(C(=O)CC[C@]23CC[C@](C)(O)C[C@H]2C(C)(C)C[C@@H]3NC(=O)c2ccc(C(F)(F)F)cc2)CC1	i	i	?	i	?	nt	nt	nt
COC(=O)C1=C(C)N=C2SC=C(CC(=O)NCc3ccccc3)N2C1c1cccc(F)c1 (centres undefined)	i	i	?	i	?	nt	nt	nt
COc1ccc(-n2nc3n(c2=O)CCN(Cc2ccc(C(F)(F)F)cc2)C3)cc1	nt	nt	?	i	?	nt	nt	nt
COC[C@H]1C[C@@H](NC(=O)C2CCOCC2)[C@H](O)[C@@H]1O	i	i	i	i	i	nt	nt	nt
Cc1cc(C)cc(NC(=O)NCC2CCOCC2)c1	i	i	i	i	i	nt	nt	nt
COc1ccc(C(=O)N2CCCC(c3nc(-c4ccccc4)no3)CCNC(=O)CC2)c(OC)n1 (centres undefined)	7.9µM	?	i	i	i	i	i	?
c1ccc(COc2ccc(CN3CCSCC3)cc2)nc1	10µM	i	i	i	?	i	i	?
CCC1Oc2ccc(NC(=O)c3ccccc3F)cc2CN(Cc2ccccc2F)C1=O (centres undefined)	i	i	?	i	?	nt	nt	nt
CC(C)CNC(=O)CC1COCCN1C(=O)c1ccc2c(=O)n(C)cnc2c1 (centres undefined)	i	i	i	i	i	nt	nt	nt
Cc1cccc(CCNC(=O)c2sc3nc4n(c(=O)c3c2C)CCCC4)c1	nt	nt	nt	nt	nt	i	i	i
CCC(=O)Nc1ccc2nnc(-c3ccc(C(=O)Nc4ccc5c(c4)OCCO5)cc3)n2c1	14µM	i	i	i	?	i	?	?
CC(=O)N1CCN(C(=O)c2nc(N)nc3c2CCCC3)CC(O)C1 (centres undefined)	i	i	i	i	i	nt	nt	nt
Fc1ccc(-n2ncc3c(N4CCC(Cc5ccccc5)CC4)ncnc32)cc1	nt	nt	nt	nt	nt	i	i	i
O=C(Nc1ccccc1)C1CCN(C(=O)N2CC3CC(C2)[C@H]2CCCC(=O)N2C3)CC1 (some centres undefined)	i	i	i	i	i	i	i	i
O=C1Nc2ccccc2C12CN(Cc1ccc3ccccc3c1)C2	nt	nt	i	i	?	nt	nt	nt
O=C(c1[nH]ncc1Cl)N1CCOC(Cc2cccc(C(F)(F)F)c2)C1 (centres undefined)	12.6µM	i	i	i	?	i	i	i

Source: PubChem BioAssay
